Each structure is given as a SMILES string. The whole screen tested about 320,000 compounds, of which about 9,100 (2.8%) were called active. Inconclusive results (about 3%) are left out. Only a selection was taken, and actives are over-represented in it overall. Unmarked numbers belong to inactive results. The call rests on the fitted dose curve; in most records, active means well fitted activation curve with a large enough effect; inconclusive means small, poorly fitted or top-dose-only effect; inactive means no such curve, though single readings can be large or run the other way.
Potency means the concentration at half of the fitted maximal effect.

A short description of the experiment: qHTS Assay for Rab9 Promoter Activators. Further: nearly all actives have a fitted effect of over 60% in size. On activation, negative = inhibition: % of control where 0% means no effect. To be noted: Huh7 Rab9 promoter-luciferase reporter, luminescence, 24 h; series mostly up to 9.22 µM; activation, negative = inhibition: at the top concentration. Put shortly:
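Rab9 promoter-driven luciferase in stably transfected Huh7 cells; 1500 cells/well rested 2 h, exposed to compound in DMSO for 24 h at 37 °C, 5% CO2. Luminescence read 10 min after adding luciferase reagent at ambient temperature.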
(In general: qHTS replaces the single test concentration by a dilution series.)
For `COc1cccc(NC(=O)CN(C)C(=O)c2cc(C3CC3)nn2-c2ccccc2)c1`, the “activation, negative = inhibition” value is 6.6%.
Turning to `O=C(CCNS(=O)(=O)c1ccc(Br)cc1)NCC1CCCO1` (configuration not stated), the “activation, negative = inhibition” value was 1.91%.
Take `CCCCn1c(N)c(N(CCC(C)C)C(=O)COC(=O)c2cccnc2OCC)c(=O)[nH]c1=O`: the “activation, negative = inhibition” value was -0.914%.
The same measure, in the same setting: to `O=C(c1cc(-c2ccc(F)cc2)on1)N1CCN(c2ccc(F)cc2)CC1` belongs -3.94%.
On the same count and under the same terms, for `O=C(CN1C(=O)NC2(CCCCC2)C1=O)N1CCN(C(=O)c2cccs2)CC1` the value was 1.86%; for `C(=N\n1cnnc1)/c1cccnc1`, -2.02%; for `COc1cc(OC)cc(C(=O)Nc2nnc(SCC(=O)NCC3CCCO3)s2)c1` (configuration not stated), 1.89%.
The same measure, in the same setting: to `Cc1ccc(NC(=O)CCN2C(=O)c3ccccc3C2=O)cc1C` belongs 6.61%; to `Brc1ccc(-c2csc(N/N=C/c3cccnc3)n2)cc1`, 9.43%.
With `FC(F)(F)c1ccnc(Oc2ccc(C3=NCCS3)cc2)c1`, the Potency was 708 nM (active).
With `Cc1[nH]n(-c2cccc(Cl)c2)c(=O)c1-c1ccc(Cl)cc1`, the “activation, negative = inhibition” value was 13.2%.
The same measure, in the same setting: to `COc1ccc(-c2cc(C(=O)NCCCN3CCCC3=O)c3ccccc3n2)cc1OC` belongs 8.83%; to `COC(=O)c1ccc(NCC(=O)N2CCCCCC2)cc1`, -45%; to `CN1CCN(c2ccc(NC(=O)c3cc(Cl)c4c(c3)OCCO4)cc2)CC1`, -0.801%.
`Cc1ccc(NC(=O)Nc2ccccc2)c(Br)c1`: the Potency was 1780 nM (active).
`O=C(c1cc(-c2cccs2)on1)N1CCCCC1`: the Potency is 562 nM (active).
In the case of `COc1ccc(N2CCN(C(=O)c3ccc4c(Cl)c5c(nc4c3)CCCC5)CC2)cc1`, the “activation, negative = inhibition” value was 0.948%.
The same measure, in the same setting: to `O=C(Nc1cccc(NC(=O)c2cccc(F)c2)c1)c1ccccc1` belongs -7.19%.
For `COc1ccc2ccn(C)c2c1`, the “activation, negative = inhibition” value was -0.692%.
Turning to `CCCCN(CC(=O)Nc1cccc(S(=O)(=O)N2CCCC2)c1)Cc1nc2ccccc2c(=O)[nH]1`, the “activation, negative = inhibition” value was -5.14%.
Same read-out and setting: for `O=C(OCC(=O)N1CCc2ccccc21)C1CCCN1S(=O)(=O)c1ccc(Cl)cc1` (configuration not stated) the value was -5.54%; for `N#Cc1ccc(OCc2nnc(-c3ccc([N+](=O)[O-])cc3)o2)cc1`, 29.6%; for `COc1ccc(OCCNC(=O)c2cc(C3CC3)nc3c2cnn3C(C)C)cc1`, -7.29%.
Still for that read-out and setting: to `Cc1ccc(S(=O)(=O)N(C)C)cc1NC(=O)C(C)OC(=O)c1ccc2ccccc2n1` (configuration not stated) belongs -1.95%.
Still for that read-out and setting: to `COc1ccc(Cl)cc1NC(=O)CN(C)CC(=O)Nc1ccc2c(c1)OCO2` belongs 0.254%.
As for `Cc1ccc(N/C=C/C(=O)c2ccccc2)cc1C`, the Potency is 562 nM (active).
The same measure, in the same setting: for `CN(C)c1ccnc2sc(C(=O)c3ccccc3)c(N)c12` the value was 2820 nM (active).
Consider `Cc1cc(C)cc(NC(=O)C(c2ccccc2)N2CCN(CC(=O)N3CCCC3)CC2)c1` (configuration not stated), for which the “activation, negative = inhibition” value was -6.26%.
Same read-out and setting: to `Cc1ccc(C(=O)OCc2nc(N)nc(Nc3ccccc3C)n2)cc1` belongs -1.45%.
For the molecule `COc1ccc(-c2noc(CNC(=O)C(C)Oc3ccccc3)n2)cc1` (configuration not stated), the “activation, negative = inhibition” value is -1.61%.
As for `COC(=O)c1ccc(NC(=O)CSc2nncn2-c2cccnc2)cc1`, the “activation, negative = inhibition” value was 0.416%.
The same measure, in the same setting: for `Cc1ccc(Nc2nc(N3CCOCC3)nc(N3CCOCC3)n2)cc1Cl` the value was 0.834%; for `O=C(Nc1cccc(NC(=O)c2ccco2)c1)c1cnccn1`, 3.39%.
Take `Cn1c(-c2ccc(F)cc2)cc2onc(-c3ccccc3Cl)c2c1=O`: the Potency was 891 nM (active).
For `O=C(Nc1ccncc1)c1cc2ccccc2o1`, the “activation, negative = inhibition” value is 28.1%.
On to `O=C(Nc1ccc2oc(-c3ccccc3F)nc2c1)c1ccco1`, for which the Potency is 1000 nM (active).
Consider `COc1ccc(CNC(=O)c2ccc(NS(=O)(=O)c3ccc4[nH]c(=O)[nH]c4c3)cc2)cc1OC`, for which the “activation, negative = inhibition” value was 0.821%.
Same read-out and setting: to `Cc1cccc(-c2nc(Nc3ccc(O)cc3)c3ccccc3n2)c1` belongs 0.0923%.
Turning to `O=c1c2ccccc2ncn1/N=C/c1ccccc1`, the Potency was 447 nM (active).
As to `Cc1ccc(C(=O)Cn2cc([N+](=O)[O-])nc2C)cc1`, the “activation, negative = inhibition” value is -6.84%.
Turning to `O=C(CSc1nc2ccc([N+](=O)[O-])cc2[nH]1)c1ccc(Cl)cc1`, the “activation, negative = inhibition” value was 7.31%.
Same read-out and setting: to `CCCCN(C(=O)c1nn(C)c(=O)c2ccccc12)c1c(N)n(CCC)c(=O)[nH]c1=O` belongs -1.21%; to `COc1ccc(Cc2nc3ccc(C(=O)N4CCC(N(C)C)C4)cc3o2)cc1` (configuration not stated), 1.21%.
Still for that read-out and setting: to `Cc1ccc(NC(=O)CN(C)CC(=O)Nc2cccc(F)c2)cc1[N+](=O)[O-]` belongs -18.7%.
Take `Cc1cnc(NC(=O)c2ccc(Cl)nc2)s1`: the Potency is 2820 nM (active).
On to `O=S(=O)(c1cccc(S(=O)(=O)N2CCC(n3nnc4ccccc43)CC2)c1)N1CCCCC1`, for which the “activation, negative = inhibition” value was 4.03%.
`CC(C)C(=O)Nc1ccc2c(c1)oc1ccccc12`: the Potency is 891 nM (active).
`O=C(CSC(=S)N1CCOCC1)c1ccccc1`: the Potency is 447 nM (active).
With `CN(C)/C=C(/C(=O)c1ccc(Cl)c(Cl)c1)c1nnnn1-c1ccccc1`, the “activation, negative = inhibition” value was -1.69%.
The same measure, in the same setting: to `CC(=O)c1cc(C#N)c(N2CC(C)OC(C)C2)nc1C` (configuration not stated) belongs -9.19%.
Still for that read-out and setting: for `COc1ccccc1CC(=O)Nc1ccc(F)cc1F` the value was 6.21%.
Turning to `CCc1cc(C(=O)Nc2nnc(C3CC3)s2)sc1C`, the “activation, negative = inhibition” value was 26.1%.
Turning to `Fc1cccc(Cl)c1CSc1ccc(-c2ccco2)nn1`, the Potency is 2510 nM (active).
For the molecule `CN1CCN(c2ccc(NC(=O)c3ccccc3)cc2)CC1`, the Potency is 1580 nM (active).
Regarding `O=C(CCc1ccccc1F)N1CCN(c2ccccc2)CC1`, the “activation, negative = inhibition” value is 3.89%.
With `CSCC[C@H](NC(=O)OC(C)(C)C)C(=O)N/N=C/c1cc2ccc(C)cc2nc1Cl`, the “activation, negative = inhibition” value was 0.316%.
The same measure, in the same setting: for `CCN(CC(=O)Nc1ccccc1C(F)(F)F)C(=O)C1CCN(C(=O)Nc2ccccc2)CC1` the value was -3.7%.

For the origin of these results see PubChem BioAssay AID485297 (National Center for Advancing Translational Sciences (NCATS), 2010).
